A short description of assay [1]: A CellTox Green Cytotoxicity Assay to monitor cytotoxicity in HepG2 cells - 0 hour (AID 1224882). Note: nearly all actives have a fitted effect of over 35% in size. The essentials:
(§1)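 Real-time, homogeneous cytotoxicity readout: dead-cell DNA staining by CellTox Green in HepG2 monolayers, fluorescence measured at timed intervals up to 40 h of continuous compound exposure.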

Assay [2] in a line: A CellTox Green Cytotoxicity Assay to monitor cytotoxicity in HepG2 cells - 32 hour (AID 1224883). Note: nearly all actives have a fitted effect of over 50% in size. Note: potency is the fitted concentration of half-maximal effect. The essentials: as §1
A short description of assay [3]: A CellTox Green Cytotoxicity Assay to monitor cytotoxicity in HEK293 cells - 8 hour (AID 1224884). Note: nearly all actives have a fitted effect of over 35% in size. The procedure, abridged:
(§2)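 Cytotoxicity was tracked continuously in HEK293 cells by a DNA-binding dye excluded from viable cells. Compounds were transferred in DMSO 5 h after seeding; fluorescence was recorded at intervals up to 40 h.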

Assay [4] in a line: qHTS RealTime-Glo MT Cell Viability Assay in HEK293 cells - 8 hour (AID 1224887). Note: nearly all actives have a fitted effect of over 50% in size. Note: potency is the fitted concentration of half-maximal effect. The essentials:
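Nonlytic bioluminescent viability monitoring. HEK293 at 600 cells/well with reagent; 5 h settle; compound transfer by pintool; plates held at 37 C and read at set time points.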

A short description of assay [5]: A CellTox Green Cytotoxicity Assay to monitor cytotoxicity in HEK293 cells - 16 hour (AID 1224888). Note: nearly all actives have a fitted effect of over 35% in size. The procedure, abridged: as §2
Assay [6] is described as follows: qHTS RealTime-Glo MT Cell Viability Assay in HepG2 cells - 0 hour (AID 1224889). Note: nearly all actives have a fitted effect of over 50% in size. The procedure, abridged:
(§3)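 Cells + NanoLuc/prosubstrate dispensed (600 cells/well) → 5 h at 37 C/5% CO2 → compounds in DMSO transferred → 40 h incubation at 37 C, luminescence read at 0, 8, 16, 24, 32, 40 h.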

Assay [7] is described as follows: A CellTox Green Cytotoxicity Assay to monitor cytotoxicity in HepG2 cells - 8 hour (AID 1224890). Note: nearly all actives have a fitted effect of over 45% in size. The essentials:
as §1

Assay [8] can be described thus: qHTS assay to identify small molecule antagonists of the estrogen receptor alpha (ER-alpha) signaling pathway using the BG1 cell line in the presence of 0.1 nM 17-beta-estradiol - cell viability counter screen (AID 1259241). Note: nearly all actives have a fitted effect of over 40% in size. The procedure, abridged:
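Following 5 days in phenol red-free medium with charcoal-stripped serum, VM7Luc4E2 cells received test compounds alongside 0.1 nM 17beta-estradiol (final) at 37C for 22 hr. Live cells were then quantified via protease-substrate fluorescence.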

Assay [9] can be described thus: qHTS assay to identify small molecule antagonists of the androgen receptor (AR) signaling pathway using the MDA cell line in the presence of 0.5 nM R1881 - cell viability counter screen (AID 1259242). Note: nearly all actives have a fitted effect of over 45% in size. Note: potency is the fitted concentration of half-maximal effect. The essentials:
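Cytotoxicity toward MDA-kb2 cells is measured by CellTiter-Fluor live-cell protease fluorescence after 16 hr compound exposure at 37C in the presence of 0.5 nM R1881 stimulator.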

In assay [10] the target is Estrogen receptor (Homo sapiens) (UniProt P03372). Briefly: qHTS assay to identify small molecule antagonists of the estrogen receptor alpha (ER-alpha) signaling pathway using the BG1 cell line in the presence of 0.1 nM 17-beta-estradiol (AID 1259244). Note: nearly all actives have a fitted effect of over 50% in size. The procedure, abridged:
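After 5 days in hormone-depleted medium (charcoal-stripped serum, no phenol red), VM7Luc4E2 cells were seeded, incubated 24 h, then co-treated with compound and 0.1 nM (final) estradiol for 22 h before luminescence detection.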

Assay [11] can be described thus: qHTS assay to identify small molecule HDAC inhibitors (AID 1259364). Note: top concentration of the series differs between compounds; nearly all actives have a fitted effect of over 45% in size. The procedure, abridged:
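Homogeneous cell-based luminescent assay of endogenous class I/II HDAC activity; HCT-116 cells, 2 h compound exposure, 30 min HDAC-Glo development at RT.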

Assay [12] is described as follows: qHTS assay to identify small molecule HDAC inhibitors - cell viability counter screen (AID 1259365). The essentials:
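HCT-116 wild-type, overnight attachment; 2hr drug exposure, 37C; CellTiter-Glo luminescent ATP readout after 30min RT.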

The nature of assay [13]: qHTS assay to identify small molecule agonists of the sonic hedgehog signaling (Shh) pathway - cell viability counter screen (AID 1259366). Note: nearly all actives have a fitted effect of over 50% in size. Note: potency is the fitted concentration of half-maximal effect. The essentials:
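Compounds in DMSO were pin-transferred onto 3T3 Gli1-Luc cells that had settled 4hr; plates then stood 24hr at 37C and 5% CO2. One hour before the end, CellTiter-Fluor was added and fluorescence recorded.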

Assay [14] can be described thus: qHTS assay to identify small molecule antagonists of the sonic hedgehog signaling (Shh) pathway - cell viability counter screen (AID 1259367). Note: nearly all actives have a fitted effect of over 55% in size. The procedure, abridged: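 Seed 3T3 Gli1-Luc cells at 2,000 per well; incubate 4 hr; add compound in DMSO, then conditioned medium; incubate at 37C with 5% CO2; add CellTiter-Fluor after 23 hr; read fluorescence 1 hr later.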

Assay [15] can be described thus: qHTS assay to identify small molecule agonists of the sonic hedgehog signaling (Shh) pathway (AID 1259368; calls by dose curve;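 note: NIH/3T3-derived 3T3Gli1-Luc cells carrying a stable Gli1-driven firefly luciferase reporter; series mostly up to about 92 µM; nearly all actives have a fitted effect of over 15% in size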). The procedure, abridged: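 Steps: seed 3T3 Gli1-Luc cells, incubate 4 hr at 37 C, pin-transfer compounds in DMSO alongside a positive control, incubate 24 hr, add luciferase detection reagent, wait 30 min at room temperature, read luminescence.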
Assay [16] can be described thus: qHTS assay to identify small molecule antagonists of the sonic hedgehog signaling (Shh) pathway (AID 1259369; calls by dose curve; note: nearly all actives have a fitted effect of over 45% in size; note: potency is the fitted concentration of half-maximal effect). The essentials:
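Inhibition of Shh signalling is measured as reduced Gli1-response-element firefly luciferase output in an NIH/3T3-derived stable reporter clone stimulated with conditioned medium for 24hr.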

A short description of assay [17]: qHTS RealTime-Glo MT Cell Viability Assay in HepG2 cells - 16 hour (AID 1224885). Note: nearly all actives have a fitted effect of over 50% in size. The essentials:
as §3

Assay [18] is described as follows: qHTS RealTime-Glo MT Cell Viability Assay in HEK293 cells - 24 hour (AID 1224886). Note: nearly all actives have a fitted effect of over 50% in size. Note: potency is the fitted concentration of half-maximal effect. The procedure, abridged:
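Tox21 10K qHTS, HEK293, 600 cells/well, RealTime-Glo reagent co-dispensed with cells; 5 h preincubation, compound by pintool, 37 C, luminescence at 0–40 h.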

The target in assay [19] is Androgen receptor (Homo sapiens) (UniProt P10275). Briefly: qHTS assay to identify small molecule antagonists of the androgen receptor (AR) signaling pathway using the MDA cell line in the presence of 0.5 nM R1881 (AID 1259243). Note: nearly all actives have a fitted effect of over 50% in size. The procedure, abridged:
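Steps: seed MDA-kb2 cells, incubate 5 hr at 37C; pin-transfer compounds in DMSO; add R1881 to 0.5 nM final; incubate 16 hr; add ONE-Glo, wait 30 min at room temperature; read luminescence.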

A short description of assay [20]: qHTS assay to identify small molecule phospholipidosis (PLD) inducers (AID 1259344; active = well fitted curve in the direction sought with a large enough effect; an effect the other way counts as inactive or inconclusive). The procedure, abridged: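 Quantitative HTS in HepG2: compound plus LipidTOX Red dye for 24 h, paraformaldehyde fixation with Hoechst 33342, widefield high-content imaging; amiodarone as positive and DMSO as negative control.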

Records with an inconclusive call do not appear. Activity calls are given as the source filed them. Unless noted, calls come from the whole dose curve; as a rule, active = well fitted curve in the direction sought with a large enough effect in the repeat runs; inconclusive = weak or mixed curves; inactive = no such curve, though single readings can be large; an effect the other way counts as inactive or inconclusive.

Sequence of Estrogen receptor (Homo sapiens) (P03372 whole entry, looked up): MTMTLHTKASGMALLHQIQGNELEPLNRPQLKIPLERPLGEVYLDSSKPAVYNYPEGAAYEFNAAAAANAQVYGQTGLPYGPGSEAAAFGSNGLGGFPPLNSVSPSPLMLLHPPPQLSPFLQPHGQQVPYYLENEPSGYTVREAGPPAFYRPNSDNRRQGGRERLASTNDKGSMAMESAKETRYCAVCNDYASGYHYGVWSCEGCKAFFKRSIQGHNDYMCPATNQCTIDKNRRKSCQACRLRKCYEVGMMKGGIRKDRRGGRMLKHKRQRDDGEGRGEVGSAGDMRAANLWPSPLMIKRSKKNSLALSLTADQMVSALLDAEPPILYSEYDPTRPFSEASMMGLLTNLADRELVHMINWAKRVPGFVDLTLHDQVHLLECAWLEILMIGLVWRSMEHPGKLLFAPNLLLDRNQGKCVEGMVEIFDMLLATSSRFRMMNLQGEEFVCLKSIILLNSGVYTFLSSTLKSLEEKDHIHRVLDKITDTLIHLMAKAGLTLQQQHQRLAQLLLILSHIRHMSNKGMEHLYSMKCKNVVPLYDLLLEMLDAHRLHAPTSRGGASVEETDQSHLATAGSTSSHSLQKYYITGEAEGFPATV
Sequence of Androgen receptor (Homo sapiens) (P10275 whole entry, looked up): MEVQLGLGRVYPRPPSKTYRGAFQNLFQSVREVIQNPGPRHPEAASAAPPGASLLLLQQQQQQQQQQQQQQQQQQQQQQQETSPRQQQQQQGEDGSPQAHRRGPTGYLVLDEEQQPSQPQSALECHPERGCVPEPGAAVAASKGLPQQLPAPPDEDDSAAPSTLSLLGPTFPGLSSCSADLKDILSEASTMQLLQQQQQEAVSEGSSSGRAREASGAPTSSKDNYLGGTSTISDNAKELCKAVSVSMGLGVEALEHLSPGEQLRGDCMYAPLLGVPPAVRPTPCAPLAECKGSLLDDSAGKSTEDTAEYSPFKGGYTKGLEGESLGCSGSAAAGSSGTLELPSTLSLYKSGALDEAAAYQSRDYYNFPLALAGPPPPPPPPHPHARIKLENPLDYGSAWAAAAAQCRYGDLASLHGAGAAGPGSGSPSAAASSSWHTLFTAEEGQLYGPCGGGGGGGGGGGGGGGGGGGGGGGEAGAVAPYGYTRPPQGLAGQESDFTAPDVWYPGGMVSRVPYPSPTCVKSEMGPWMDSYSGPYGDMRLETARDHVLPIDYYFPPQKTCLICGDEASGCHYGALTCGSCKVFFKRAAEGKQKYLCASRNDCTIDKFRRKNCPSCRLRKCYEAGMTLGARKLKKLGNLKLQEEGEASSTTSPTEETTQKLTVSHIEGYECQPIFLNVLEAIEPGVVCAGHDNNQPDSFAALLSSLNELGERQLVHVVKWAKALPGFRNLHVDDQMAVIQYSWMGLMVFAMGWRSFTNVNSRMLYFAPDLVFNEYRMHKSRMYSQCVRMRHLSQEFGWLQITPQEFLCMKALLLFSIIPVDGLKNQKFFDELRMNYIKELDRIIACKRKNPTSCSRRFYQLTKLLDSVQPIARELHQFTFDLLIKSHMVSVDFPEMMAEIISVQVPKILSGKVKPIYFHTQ

Take `CCCCCc1ccc(Cl)cc1`: the Potency result in assay [1], in [2], in assay [3], in assay [4], in assay [5] and in assay [6] was “inactive” each time. For the same molecule, the Potency entry in assay [7], in assay [8], in assay [9], in assay [10], in [11] and in assay [12] was “inactive” in each case. Further, the Potency result in assay [13], in assay [14], in assay [15] and in assay [16] was “inactive” each time.
With `FC(F)(F)c1cccc(Cl)c1`, the Potency entry in assay [1], in assay [2], in assay [17], in assay [18], in assay [4] and in assay [5] was “inactive” in each case. Moreover, the Potency result in assay [6], in [7], in [8], in [9], in assay [19] and in assay [10] was “inactive” in each case. In addition, the Potency entry in [11], in [12], in assay [15] and in assay [16] was “inactive” in each case.
Consider `O=C1CCc2ccc(OCCCCN3CCN(c4cccc(Cl)c4Cl)CC3)cc2N1`, for which the Potency result in assay [1], in [3], in assay [5], in [7], in [20] and in [12] was “inactive” each time. In addition, the Potency entry in assay [14] and in [15] was “inactive” in each case. Moreover, the Potency was 26.8 µM (active) in assay [2]; 9.52 µM (active) in assay [18]; 21.3 µM (active) in [4]; 29.8 µM (active) in assay [9]; 11.9 µM (active) in [16].
Turning to `COc1ccc2cc1Oc1ccc(cc1)C[C@H]1c3c(cc4c(c3Oc3cc5c(cc3OC)CCN(C)[C@@H]5C2)OCO4)CCN1C`, the Potency result in assay [1], in [3], in assay [6], in assay [7], in assay [11] and in assay [12] was “inactive” in each case. The Potency result in [15] was “inactive”. Besides, the Potency is 23.9 µM (active) in assay [2], 21.1 µM (active) in assay [9], 11.9 µM (active) in assay [13] and 3.76 µM (active) in assay [16].
As to `Oc1cc(Cl)cc(Cl)c1Cl`, the Potency result in assay [1], in assay [2], in assay [17], in [7], in assay [8] and in [9] was “inactive” each time. The Potency result in assay [11], in [12], in assay [13] and in [15] was “inactive” throughout. Besides, the Potency in [16] is 31.4 µM (active).
In the case of `CCCCCCCCCCC[C@@H](C[C@@H]1OC(=O)[C@H]1CCCCCC)OC(=O)[C@H](CC(C)C)NC=O`, the Potency result in assay [1], in assay [3], in assay [5], in assay [6], in assay [7] and in assay [8] was “inactive” each time. The Potency entry in assay [9], in assay [10], in assay [20], in assay [11], in [12] and in assay [13] was “inactive” throughout. Besides, the Potency entry in assay [14], in assay [15] and in assay [16] was “inactive” in each case. For the same molecule, the Potency in [2] was 16.9 µM (active); in assay [18], 8.49 µM (active).
For `C=Cc1ccccc1C=C`, the Potency result in [1], in assay [2], in assay [17], in assay [18], in assay [4] and in assay [5] was “inactive” in each case. In addition, the Potency entry in assay [6], in assay [7], in assay [8], in assay [9], in [10] and in [12] was “inactive” each time. In addition, the Potency entry in [13], in assay [14], in assay [15] and in assay [16] was “inactive” each time.
Regarding `Cc1c(N)cccc1C(F)(F)F`, the Potency result in assay [1], in assay [2], in assay [17], in assay [18], in assay [4] and in assay [5] was “inactive” each time. The Potency result in [6], in [7], in assay [8], in assay [9], in [19] and in [11] was “inactive” throughout. Besides, the Potency entry in assay [12], in [13], in [14], in [15] and in [16] was “inactive” in each case.

For the origin of these results see PubChem BioAssay (Tox21).
